Measured values: the supplement of paper PMC8975748
Where a name gives a salt, the structure may show the parent alone.

These molecules were tested on Saccharomyces cerevisiae BY4741 SeMeCo community (assay: z-score of subpopulation abundance vs DMSO median, subpopulation auxotrophic for HLU; higher = larger share of this subpopulation than in DMSO controls). Details: 10 µM; 24 h; SM minimal medium; subpopulation (auxotrophy): HLU.
Outline: (§1)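 Subpopulation abundance was reported as a z-score against the median of vehicle wells. The Saccharomyces cerevisiae BY4741 community, carrying four plasmids that each restored one auxotrophy and encoded a distinct fluorescent protein, was grown 24 h in minimal SM medium in 384-well plates holding library drugs at 10 µM final. Cells were paraformaldehyde-fixed and imaged by automated confocal microscopy, with single-auxotroph fluorescent strains used for thresholds and autofluorescence correction.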

SMILES | z-score of subpopulation abundance
NCC[C@H](O)C(=O)N[C@@H]1C[C@H](N)[C@@H](O[C@H]2O[C@H](CN)[C@@H](O)[C@H](O)[C@H]2O)[C@H](O)[C@H]1O[C@H]1O[C@H](CO)[C@@H](O)[C@H](N)[C@H]1O [Amikacin disulfate] | 0.12
CS(=O)(=O)c1ccc([C@@H](O)[C@@H](CF)NC(=O)C(Cl)Cl)cc1 [Florfenicol] | -0.45
CC(=O)OCC(COC(C)=O)OC(C)=O [Triacetin] | -1.12
CCN(CC)CCOc1ccc2c(c1)C(=O)c1cc(OCCN(CC)CC)ccc1-2 [Tilorone dihydrochloride] | -0.23
CN(C)[C@@H](CCOc1cccc2ccccc12)c1ccccc1 [Dapoxetine HCl] | 1.25
OCCN1CCN(CCCN2c3ccccc3Sc3ccc(C(F)(F)F)cc32)CC1 [Fluphenazine dihydrochloride] | 1.24
COc1ccc(C2CNC(=O)C2)cc1OC1CCCC1 (stereo unspecified) [Rolipram] | -0.57
NNc1nncc2ccccc12 [Hydralazine HCl] | -0.68
CO/N=C(\C(=O)N[C@@H]1C(=O)N2C(C(=O)O)=C(CSc3nnnn3C)CS[C@H]12)c1csc(N)n1 [Cefmenoxime hydrochloride] | -0.51
CN1CCN(CCCN2c3ccccc3Sc3ccc(C(F)(F)F)cc32)CC1 [Trifluoperazine 2HCl] | -0.24
C[C@]12CC[C@@H]3c4ccc(OS(=O)(=O)O)cc4CC[C@H]3[C@@H]1CCC2=O [Estropipate] | -0.73

Each molecule was assayed on Saccharomyces cerevisiae BY4741 SeMeCo community (assay: z-score of subpopulation abundance vs DMSO median, subpopulation auxotrophic for HLM; higher = larger share of this subpopulation than in DMSO controls). Details: 10 µM; 24 h; SM minimal medium; subpopulation (auxotrophy): HLM.
Outline: as §1

SMILES | z-score of subpopulation abundance
CC(C)Cc1ccc(C(C)C(=O)O)cc1 (stereo unspecified) [Ibuprofen] | 0.37
Fc1ccc(C(c2ccc(F)cc2)N2CCN(C/C=C/c3ccccc3)CC2)cc1 [Flunarizine 2HCl] | 1.25
COCCCN1CCC(NC(=O)c2cc(Cl)c(N)c3c2OCC3)CC1 [Prucalopride Succinate] | 1.1
CCCCOc1ccc(CC(=O)NO)cc1 [Bufexamac] | -1.19
O=C(Nc1cc(Cl)cc(Cl)c1O)c1c(O)c(Cl)cc(Cl)c1Cl [Oxyclozanide] | 0.96
CCC(=O)NS(=O)(=O)c1ccc(-c2c(-c3ccccc3)noc2C)cc1 [Parecoxib Sodium] | 0.26
CN(CCN1CCC(OC(=O)Nc2ccccc2-c2ccccc2)CC1)C(=O)c1ccc(CN2CCC(C(N)=O)CC2)cc1 [Revefenacin] | -0.49
Cc1nnc(NS(=O)(=O)c2ccc(N)cc2)s1 [Sulfamethizole] | -0.87
CC1=CC[C@@](O)(C(C)C)CC1 [Terpinen-4-ol] | 0.54
Cn1c([N+](=O)[O-])cnc1COC(N)=O [Ronidazole] | -0.96
CC(=O)OCC(COC(C)=O)OC(C)=O [Triacetin] | -0.57
COc1ccc(Cl)cc1C(=O)NCCc1ccc(S(=O)(=O)NC(=O)NC2CCCCC2)cc1 [Glyburide (Glibenclamide)] | -0.04
O=C(Nc1c(Cl)cncc1Cl)c1ccc(OC(F)F)c(OCC2CC2)c1 [Roflumilast] | -0.77
CCN(CC)CCOc1ccc2c(c1)C(=O)c1cc(OCCN(CC)CC)ccc1-2 [Tilorone dihydrochloride] | 0.21
CN(C)CCC=C1c2ccccc2C(C)(C)c2ccccc21 [Melitracen hydrochloride] | -1.11
COc1cc(Cc2cnc(N)nc2N)cc(OC)c1OC [Trimethoprim] | -0.6
OCCN1CCN(CCCN2c3ccccc3Sc3ccc(C(F)(F)F)cc32)CC1 [Fluphenazine dihydrochloride] | 1.11
CC(C)c1c(C(=O)Nc2ccccc2)c(-c2ccccc2)c(-c2ccc(F)cc2)n1CC[C@@H](O)C[C@@H](O)CC(=O)O [Atorvastatin] | 1.21
COc1ccc(C2CNC(=O)C2)cc1OC1CCCC1 (stereo unspecified) [Rolipram] | -1.22
NNc1nncc2ccccc12 [Hydralazine HCl] | 0.17
COCCOC(=O)C1=C(C)NC(C)=C(C(=O)OC(C)C)C1c1cccc([N+](=O)[O-])c1 (stereo unspecified) [Nimodipine] | -0.43
CCOC(=O)C1=C(C)NC(C)=C(C(=O)OC)C1c1cccc([N+](=O)[O-])c1 (stereo unspecified) [Nitrendipine] | -0.87
CC(C)n1c(/C=C/C(O)CC(O)CC(=O)O)c(-c2ccc(F)cc2)c2ccccc21 (stereo unspecified) [Fluvastatin Sodium] | 21.3
CCCN[C@H]1CCc2nc(N)sc2C1 [Pramipexole dihydrochloride] | -0.79
Cc1cc(C)nc(NS(=O)(=O)c2ccc(N)cc2)n1 [Sulfamethazine] | 0.59
